Measurements published in PubChem BioAssay (NCI).
Compounds without any hit were thinned out: in the full panel of roughly 83,000, 20% have a hit.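 48-hour exposure, single concentration, 96-well plates; percent growth endpoint where 0 means no net growth. Active: below 10.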 Values without a mark were called inactive. The source made the active and inactive calls.

tested on: MDA-MB-231 breast; assay: NCI-60 one-dose screen, 48 h (100 = growth as untreated, 0 = no growth, -100 = all killed); details: 10 µM unless noted

SMILES | growth
C=CC(=O)Nc1cccc(-c2nc(SC)nc(NCc3ccccc3)c2C#N)c1 | 62.4%
COC(=O)c1ccc2oc(NC(=O)c3ccc(Nc4ccc([N+](=O)[O-])cc4C)c([N+](=O)[O-])c3)nc2c1 | 105%
COc1cc(/C=C/c2cc(/C=C/c3ccc(O)c(OC)c3)n(-c3c(Cl)cccc3Cl)c(=O)n2)ccc1O | 29%
CSc1nc(Nc2cccc(NC(=O)CCl)c2)c(C#N)c(-c2cccc([N+](=O)[O-])c2)n1 | 68.4%
CC(C)(C)N1CCC1CN (stereo unspecified) | 116%
Cc1ccc(NC(=O)/C=C/c2ccccc2)c(C(N)=O)c1 | 52.5%
COc1ccc(-n2nc(C)c3c(Nc4ccc(NC(=O)Nc5cccc(C(F)(F)F)c5)cc4)ncnc32)cc1 | -18.7% (active)
O=C1OCC2=C1C(c1ccncc1)c1cc3c(cc1N2CCO)OCO3 (stereo unspecified) | 101%
C#Cc1cccc(NC(=O)c2ccccc2NC(=O)C=C)c1 | 102% [8.25 µM]
CCOc1cc2ncc(C#N)c(Nc3ccc(F)c(Cl)c3)c2cc1NC(=O)CC1CCSS1 (stereo unspecified) | -66.4% (active)
CN(Cc1cc(Cl)cc(Cl)c1O)Cc1cc(Cl)cc(Cl)c1O | 78.5%
CC(=O)O[C@H]1[C@@H]2OC(=O)C(CSc3ccccc3)[C@@H]2C[C@H]2O[C@]2(C)CC/C=C(\C)CCC[C@@H]1C (stereo partly specified) | 14.9%
COc1ccc(/C=N/C2=C(C#N)C(c3ccc(N(C)C)cc3)c3ccc4ccccc4c3O2)cc1 (stereo unspecified) | 52.5%
C[n+]1ccccc1/C=C/c1ccc2cccc(O)c2n1 | 93.3%
Cc1nn(-c2ccc(F)cc2)c2ncnc(Oc3ccc(NC(=O)Nc4ccc(Cl)c(C(F)(F)F)c4)cc3)c12 | 103%
COc1ccc(C(=O)c2sc3nc(C)cc(C)c3c2N)cc1OC | 56.3%
C=CC(=O)Nc1cccc(-c2nc(SC)nc(Nc3ccccc3OC)c2C#N)c1 | 33.2%
Nc1nc2ncc(CCNc3ccc(C(=O)O)cc3)nc2c(=O)[nH]1 | 107%
CCCSc1ccc2nc(NC(=O)OC)[nH]c2c1 | 18.8%

SMILES | growth
CCCc1cc(=O)n2c(C(=O)Nc3ccc(F)cc3)c(C(=O)Nc3ccc(F)cc3)sc2n1 | 44.2% [30 µM]
O=C(/C=C/c1ccccc1)c1ccc(O)c(CN2CCN(c3cc4c(cc3F)c(=O)c(C(=O)O)cn4C3CC3)CC2)c1 | 33.3%
CCOC(=O)c1sc2nc(-c3cccc(OC)c3)nc(N3CCOCC3)c2c1C | 95%
CCCCCCCCCCCCC[N+](C)(C)Cc1ccccc1 | -55.6% (active)
CCCOc1ccc2nc(NC(=O)OC)[nH]c2c1 | -1.41% (active)
Nc1n[nH]c2ccc([C@@H]3Nc4ccc5cn[nH]c5c4[C@H]4C5CCC(C5)[C@@H]34)cc12 (stereo partly specified) | 50.8%
O=c1nc2oc3ccc4ccccc4c3cc-2s1 | 42.7%
COC(=O)c1cccc(NC(=O)c2ccc(-c3cccc(N)c3)o2)c1 | 99.4%
CCOC(=O)c1c(C)oc2ncnc(N3CCN(C(=S)Nc4ccccc4)CC3)c12 | 89.1%
CCCCN(CCCC)CCCn1c(-c2ccccc2)ccc1-c1ccccc1 | 22.9%
CN1CCN(CCCOc2cccc3nc(Nc4ccc(Cl)c(F)c4)ccc23)CC1 | -57.6% (active)
COc1cccc(/C=N/NC(=O)c2ccccc2Nc2ccnc(C(F)(F)F)c2)c1O | 42.6%
COc1cc2nc(N3CCCC3)nc(NCc3ccccc3)c2cc1OC | 68.9%
COc1cc2c(cc1-c1c(C)noc1C)ncc1nc(-c3ccccn3)n([C@H](C)COC(F)F)c12 | 41.2%
COc1cccc(-c2nc3sccn3c2-c2ccnc(NCCCNS(=O)(=O)c3c(Cl)cccc3Cl)c2)c1 | 87.8%
N#Cc1c(-c2ccc(Cl)cc2)nc(NN=Cc2ccco2)nc1N1CCOCC1 | 74.5%
O=C(Nc1cccc2[nH]c(C(F)(F)F)nc12)c1ccc(-n2cnnn2)cc1 | 93.1%
CC1CCNC(C)C1 (stereo unspecified) | 107%
CCN(CC)c1ccc(-c2cc(-c3cc(OC)c(OC)c(OC)c3)nc(N3CCOCC3)c2C#N)cc1 | -10.9% (active)

tested on: RXF 393 renal; assay: as above; details: 10 µM unless noted

SMILES | growth
C=CC(=O)Nc1cccc(-c2nc(SC)nc(NCc3ccccc3)c2C#N)c1 | 21.9%
COC(=O)c1ccc2oc(NC(=O)c3ccc(Nc4ccc([N+](=O)[O-])cc4C)c([N+](=O)[O-])c3)nc2c1 | 103%
COc1cc(/C=C/c2cc(/C=C/c3ccc(O)c(OC)c3)n(-c3c(Cl)cccc3Cl)c(=O)n2)ccc1O | -11.8% (active)
CSc1nc(Nc2cccc(NC(=O)CCl)c2)c(C#N)c(-c2cccc([N+](=O)[O-])c2)n1 | 43.7%
CC(C)(C)N1CCC1CN (stereo unspecified) | 155%
Cc1ccc(NC(=O)/C=C/c2ccccc2)c(C(N)=O)c1 | -9.67% (active)
COc1ccc(-n2nc(C)c3c(Nc4ccc(NC(=O)Nc5cccc(C(F)(F)F)c5)cc4)ncnc32)cc1 | -36% (active)
O=C1OCC2=C1C(c1ccncc1)c1cc3c(cc1N2CCO)OCO3 (stereo unspecified) | 99.3%
C#Cc1cccc(NC(=O)c2ccccc2NC(=O)C=C)c1 | 120% [8.25 µM]
CCOc1cc2ncc(C#N)c(Nc3ccc(F)c(Cl)c3)c2cc1NC(=O)CC1CCSS1 (stereo unspecified) | -56.5% (active)
CN(Cc1cc(Cl)cc(Cl)c1O)Cc1cc(Cl)cc(Cl)c1O | 81.8%
CC(=O)O[C@H]1[C@@H]2OC(=O)C(CSc3ccccc3)[C@@H]2C[C@H]2O[C@]2(C)CC/C=C(\C)CCC[C@@H]1C (stereo partly specified) | -53.3% (active)
COc1ccc(/C=N/C2=C(C#N)C(c3ccc(N(C)C)cc3)c3ccc4ccccc4c3O2)cc1 (stereo unspecified) | 67.2%
C[n+]1ccccc1/C=C/c1ccc2cccc(O)c2n1 | 48.4%
Cc1nn(-c2ccc(F)cc2)c2ncnc(Oc3ccc(NC(=O)Nc4ccc(Cl)c(C(F)(F)F)c4)cc3)c12 | 107%
COc1ccc(C(=O)c2sc3nc(C)cc(C)c3c2N)cc1OC | 93.9%
C=CC(=O)Nc1cccc(-c2nc(SC)nc(Nc3ccccc3OC)c2C#N)c1 | 39.7%
Nc1nc2ncc(CCNc3ccc(C(=O)O)cc3)nc2c(=O)[nH]1 | 112%
CCCSc1ccc2nc(NC(=O)OC)[nH]c2c1 | -4.86% (active)

SMILES | growth
CCCc1cc(=O)n2c(C(=O)Nc3ccc(F)cc3)c(C(=O)Nc3ccc(F)cc3)sc2n1 | 10.4% [30 µM]
O=C(/C=C/c1ccccc1)c1ccc(O)c(CN2CCN(c3cc4c(cc3F)c(=O)c(C(=O)O)cn4C3CC3)CC2)c1 | 17.4%
CCOC(=O)c1sc2nc(-c3cccc(OC)c3)nc(N3CCOCC3)c2c1C | 95.6%
CCCCCCCCCCCCC[N+](C)(C)Cc1ccccc1 | -73.3% (active)
CCCOc1ccc2nc(NC(=O)OC)[nH]c2c1 | 18.2%
Nc1n[nH]c2ccc([C@@H]3Nc4ccc5cn[nH]c5c4[C@H]4C5CCC(C5)[C@@H]34)cc12 (stereo partly specified) | -1.15% (active)
O=c1nc2oc3ccc4ccccc4c3cc-2s1 | -18.5% (active)
COC(=O)c1cccc(NC(=O)c2ccc(-c3cccc(N)c3)o2)c1 | 102%
CCOC(=O)c1c(C)oc2ncnc(N3CCN(C(=S)Nc4ccccc4)CC3)c12 | 90.8%
CCCCN(CCCC)CCCn1c(-c2ccccc2)ccc1-c1ccccc1 | 82.8%
CN1CCN(CCCOc2cccc3nc(Nc4ccc(Cl)c(F)c4)ccc23)CC1 | 54%
COc1cccc(/C=N/NC(=O)c2ccccc2Nc2ccnc(C(F)(F)F)c2)c1O | 21%
COc1cc2nc(N3CCCC3)nc(NCc3ccccc3)c2cc1OC | 35.7%
COc1cc2c(cc1-c1c(C)noc1C)ncc1nc(-c3ccccn3)n([C@H](C)COC(F)F)c12 | 60.8%
COc1cccc(-c2nc3sccn3c2-c2ccnc(NCCCNS(=O)(=O)c3c(Cl)cccc3Cl)c2)c1 | 74.7%
N#Cc1c(-c2ccc(Cl)cc2)nc(NN=Cc2ccco2)nc1N1CCOCC1 | 52.2%
O=C(Nc1cccc2[nH]c(C(F)(F)F)nc12)c1ccc(-n2cnnn2)cc1 | 96.1%
CC1CCNC(C)C1 (stereo unspecified) | 108%
CCN(CC)c1ccc(-c2cc(-c3cc(OC)c(OC)c(OC)c3)nc(N3CCOCC3)c2C#N)cc1 | -9.31% (active)
